Bioassay records (PubChem BioAssay)
Most compounds without a hit are left out; they make up all but 19% or so of the library.
DT40 TDP1 CPT – growth inhibition of DT40 Tdp1-/-;hTDP1 cells with camptothecin (screen for TDP1 inhibitors); Potency, µM (doses to about 46.2 µM), hits mostly inhibitors; chicken DT40 Tdp1-/-;hTDP1 cells + 20 nM CPT, ATP luminescence, 48 h; 420,000 compounds, 12% hits; note: nearly all actives have a fitted effect of over 55% in size
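Cell growth measured by CellTiter-Glo luminescence after a minimum 48 h, 37 C compound exposure with 20 nM CPT in Tdp1-knockout DT40 cells stably expressing hTDP1, seeded 400/well; qHTS titration format.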
HT1080NT lethal – kills 2HG-producing HT-1080-NT fibrosarcoma cells | 360,000 compounds, 1.6% hits | Potency, µM (series often up to 46.1 µM), actives largely listed as cytotoxic | HT-1080-NT fibrosarcoma viability, CellTiter-Glo ATP luminescence, 48 h;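 note: NT is the 2HG producing partner of a matched IDH1 knockdown line; nearly all actives have a fitted effect of over 55% in size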
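Viability by CellTiter-Glo luminescence after 48 h compound exposure at 37C of HT-1080-NT cells (750/well, RPMI, 5% FBS). % activity scaled between DMSO wells and medium-only wells, then curve-fitted and categorized by curve class.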
TDP1 cell noCPT – qHTS for Inhibitors of human tyrosyl-DNA phosphodiesterase 1 (TDP1): qHTS in cells in absence of CPT; DT40 Tdp1-/- hTDP1 cells, no CPT, ATP luminescence, 48 h; AID 686978, 2013; Potency, µM (series often up to 46.2 µM), actives largely listed as inhibitors; 420,000 compounds, 15% hits; note: nearly all actives have a fitted effect of over 55% in size
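Stably hTDP1-transfected Tdp1-null chicken DT40 cells were treated with library compounds minus camptothecin and grown for at least 48 hr at 37 °C, after which cellular ATP was quantified by luminescence.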
IL1B secr inh – blocks inflammasome-driven IL-1 beta release; THP-1 LPS/ATP IL-1B secretion, AlphaLISA, 16 h; active compounds read low; activity change, % at 57.5 µM; 360,000 compounds, 4.7% hits; in the data active = activity change below about -50%; inconclusive = mostly about -30% to -49%
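Secreted IL-1B measured by AlphaLISA bead assay after 16 h compound exposure of THP-1 cells; compounds (final up to 57.5 uM) added 1 h before LPS (250 ng/mL) and ATP (1.25 mM) stimulation; lower signal means less secretion.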
HT1080 IDH1KD tx – toxicity to HT-1080 IDH1 knockdown cells (counter line). Potency, µM (highest dose often 46.1 µM), usual class: cytotoxic. 360,000 compounds, 2% hits. HT-1080 IDH1 knockdown viability, ATP luminescence, 48 h
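Luminescent ATP read-out (CellTiter-Glo, 10 min at room temperature) after 48 h compound exposure at 37 °C gave viability of IDH1-knockdown HT-1080 cells. Activity was normalised to DMSO and cell-free wells, then fitted as concentration-response curves.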
Hits are given with their value; 0 = inactive; ? = inconclusive; - = no result given. Unless noted, calls come from the whole dose curve; as a rule, active = well fitted curve in the direction sought with a large enough effect; inconclusive = small, poorly fitted or top-dose-only effect, or another doubt; inactive = no such curve, though single readings can be large; an effect the other way counts as inactive or inconclusive.

SMILES | DT40 TDP1 CPT | HT1080NT lethal | TDP1 cell noCPT | IL1B secr inh | HT1080 IDH1KD tx
O=C(CCCCCn1c(SCc2ccncc2)nc2ccccc2c1=O)NCc1ccco1 | ? | ? | ? | ? | 11µM
CC(C)C(=O)N1CCN(c2ccccc2NC(=O)c2cc([N+](=O)[O-])ccc2N2CCOCC2)CC1 | ? | 0 | 13µM | 0 | 0
COc1ccc(Nc2ncnc3c2cnn3-c2cc(Cl)ccc2C)cc1OC | 21µM | - | ? | - | -
CN(C[C@@H](Cc1cccc2ccccc12)N(C[C@H](Cc1ccccc1)N(CCc1ccccc1)N=O)N=O)N=O | ? | 0 | 0 | 0 | 0
Cc1ccc(CNC(=O)CSc2c(C(C)C)cnc3c2c(=O)n(C)c(=O)n3C)cc1 | 15µM | - | 26µM | - | -
COc1ccccc1-c1ccc2c(c1)C(C)(Cc1ccc(Cl)c(Cl)c1)C(=O)N2 (stereo unspecified) | 21µM | ? | ? | 0 | 23µM
O=[N+]([O-])c1ccc(Cl)cc1Sc1cccc2cccnc12 | 0 | 0 | ? | 0 | 0
COc1ccc(N2CCN(C(=O)c3cccc(Br)c3)CC2)c([N+](=O)[O-])c1 | 23.1µM | 0 | 16.4µM | ? | 0
Cn1cc(C(=O)NCc2ccc(F)cc2)c(=O)c2cc(S(=O)(=O)N3CCCCC3)ccc21 | 23.1µM | 0 | 16.4µM | ? | 0
Cc1ccc(OCc2cc(C(=O)N3CCCC(C)C3)no2)cn1 (stereo unspecified) | 16µM | 0 | 21µM | 0 | 0
Oc1cccc(C(Nc2ccccn2)c2ccc3cccnc3c2O)c1Cl (stereo unspecified) | 0.65µM | - | 3.3µM | - | -
N#Cc1c2nc3ccccc3nc2n2cc(NC(=O)c3ccc(F)cc3)ccc12 | 4.1µM | 0 | 4.6µM | 0 | 0
O=C(c1ccco1)N1CCC2(CCCN(c3ncccn3)C2)CC1 | 0 | - | 0 | - | -
N#CCCCN1C(=O)C(=C(C#N)C#N)c2ccccc21 | 16µM | 0 | ? | 0 | 0
COc1cc2[nH]c(=O)c(C(=O)NCc3ccccc3Cl)c(O)c2cc1OC | 15µM | 0 | 18µM | 0 | 0
C[C@H](CO)N1C[C@H](C)[C@@H](CN(C)Cc2ccc(C(=O)O)cc2)Oc2c(cccc2N(C)C)C1=O | 0 | 0 | 0 | 0 | 0
NC(=S)N=Nc1c(O)n(CCCl)c2ccc(Cl)cc12 | ? | 0 | 23.1µM | 0 | ?
Cc1c(CCC(=O)N2CCC(C(=O)O)(c3ccccc3)CC2)c(=O)oc2cc3oc4c(c3cc12)CCCC4 | 0 | 0 | 0 | 0 | 0
COc1ccc(C(=O)Nc2ccc(S(=O)(=O)N3CCc4ccccc43)cc2)cc1 | 26µM | 0 | 23µM | 0 | ?
CC(=O)C1=C(C)NC(SCC(=O)Nc2nc3ccccc3s2)=C(C#N)C1c1ccc(Cl)cc1 (stereo unspecified) | ? | 0 | 18.4µM | 0 | 0
CC(NC(=O)C1CCCN(S(=O)(=O)N2CCOCC2)C1)c1ccccc1 (stereo unspecified) | 0 | 0 | 0 | 0 | 0
Cc1cc(C)c(S(=O)(=O)N/N=C/c2ccc([N+](=O)[O-])o2)c(C)c1 | 23µM | 0 | ? | 0 | 0
CC1(C(=O)NC2CCCC2)CCC(=O)N1Cc1ccccc1Cl (stereo unspecified) | 0 | 0 | 0 | 0 | 0
CCOP(=O)(OCC)C(NC(C)=O)C(=O)c1ccccc1 (stereo unspecified) | 0 | 0 | 3.66µM | 0 | 0
COc1ccc(N=C2NC(=O)/C(=C\c3ccco3)S2)cc1 | 0 | 0 | ? | 0 | 0
SMILES | DT40 TDP1 CPT | HT1080NT lethal | TDP1 cell noCPT | IL1B secr inh | HT1080 IDH1KD tx
COc1ccc(NC(=O)c2c(C(=O)Nc3ccccc3)sc3nc(C)cc(=O)n23)cc1 | 0 | - | 0 | - | -
CN1C(=O)c2ccccc2C1=O | ? | - | 0 | - | -
CC(C)c1ccccc1NC(=S)NN(Cc1ccccc1)c1ccccc1 | ? | 0 | ? | ? | 0
CCOC(=O)c1c(C)n(-c2ccccc2)c2ccc(O)c(CN(C)C)c12 | 12µM | ? | 15µM | - | ?
COc1ccc(OCC(=O)NNc2c3ccccc3nc3ccccc23)cc1 | 23µM | 0 | 21µM | -51 | ?
Cc1ccc(-c2nc(-c3cc4cccc(OCc5cccc(F)c5)c4oc3=O)no2)cc1 | 14.6µM | - | 13µM | - | -
CC(=O)c1ccc(NC(=S)NCC(c2ccco2)N2CCCC2)cc1 (stereo unspecified) | 0 | 0 | 0 | 0 | 0
CCOC(=O)N1CCN(C(=O)COc2ccc(S(=O)(=O)Nc3ccc(OCC)cc3)cc2)CC1 | ? | 0 | 23µM | 0 | ?
CC1Cc2cc(S(=O)(=O)N3CCN(c4ccccc4F)CC3)ccc2N1C(=O)C1CC1 (stereo unspecified) | ? | 0 | 23µM | 0 | 0
CCOC(=O)C1(O)CC(C)=NN1C(=O)c1cccc(Cl)c1 (stereo unspecified) | 0 | 0 | 0 | 0 | 0
Cc1nn(-c2ccccc2)c(C)c1/C=N/n1c(-c2ccc(Cl)cc2)n[nH]c1=S | ? | 0 | 16µM | 0 | 0
CC1NC(=S)N(Cc2ccccc2)C1=O (stereo unspecified) | 0 | 0 | 0 | 0 | 0
COC(=O)c1ccc(C(=O)NC2CCCc3c2cnn3-c2ccc(C)c(C)c2)cc1 (stereo unspecified) | 1.3µM | 14.6µM | 1.03µM | 0 | 23.1µM
COc1ccc(CNC(=O)COC(=O)CN2C(=O)C(C)Oc3ccc(C)cc32)cc1 (stereo unspecified) | 0 | 0 | 0 | 0 | 0
Cc1ccc(OCC(=O)Nc2ccc(C)c(S(=O)(=O)N3CCCCC3)c2)c([N+](=O)[O-])n1 | ? | 0 | ? | 0 | 0
CCN1/C(=C/c2ccc3cc(C)cc(C)c3[n+]2CC)Sc2cc(C)ccc21 | 0.65µM | 7.3µM | 0.18µM | -97 | ?
CCCCCc1cc(=O)oc2c(C(CCN3CCN(c4ccccc4)CC3)c3ccc(N(C)C)cc3)c(OC)cc(OC)c12 (stereo unspecified) | 21µM | 0 | ? | 0 | 0
CCCCn1c(CN2CCN(c3cccc(Cl)c3)CC2)nc2c1c(=O)n(C)c(=O)n2C | 7.31µM | 0 | 6.51µM | 0 | 0
Cc1ccc2c(c1)[C@H]1[C@H](CO2)[C@H](c2ccccc2)[C@]2(C)C(=O)Nc3ccc(Br)cc3C(=O)N12 | ? | 0 | 16.4µM | ? | ?
CCOc1ccccc1NC(=O)C(C)Sc1cc(-c2ccccc2)nc(C)n1 (stereo unspecified) | 15µM | - | 16µM | - | -
COc1ccc(CNC(=O)COC(=O)CC(NC(N)=O)c2ccc(Cl)cc2)cc1OC (stereo unspecified) | 0 | 0 | 0 | 0 | 0
COc1ccc(-c2nc3cc(C(C)C)ccc3o2)cc1NC(=O)c1ccc(C)c(Cl)c1 | 21µM | - | 18µM | - | -
O=C(CCc1nc2ccccc2c(=O)[nH]1)N1CCCc2ccccc21 | ? | 0 | 8.2µM | 0 | 0
CN(C1CCCCC1)S(=O)(=O)c1ccc2c(c1)c(=O)c(C(=O)NCCc1ccccc1)cn2C | 0 | - | ? | - | -
O=C(CCn1c(=O)c2cccn2c2cccnc21)N1CCN(c2ccc(F)cc2)CC1 | 15µM | - | 16µM | - | -
SMILES | DT40 TDP1 CPT | HT1080NT lethal | TDP1 cell noCPT | IL1B secr inh | HT1080 IDH1KD tx
CN(C(=O)c1ccc(NC(=O)Cc2cccc([N+](=O)[O-])c2)cc1)C1CCCC1 | ? | 0 | 0 | ? | 0
CN1CCN(C(CNC(=O)C(=O)Nc2ccccc2)c2ccc3c(c2)OCO3)CC1 (stereo unspecified) | 0 | - | 0 | - | -
COc1ccccc1CC(NC(C)=O)C(=O)NC1CCN(C(=O)c2cccc(Cl)c2)CC1 (stereo unspecified) | 0 | 0 | 0 | 0 | 0
C=CCC[C@@H](Cc1ccc(F)cc1)C(=O)OC[C@@H](C)NC(=O)[C@@H](CC=C)CC(=O)N[C@H](CO)Cc1ccccc1 | 14.6µM | 0 | ? | ? | 0
O=C(Nc1ccc(F)cc1)Nc1ccc2c(c1)OCO2 | 9.2µM | 0 | ? | 0 | 0
Cc1oc(-c2ccc(Cl)cc2)nc1CN1CCC(C(=O)NCCCN2CCOCC2)CC1 | 29µM | 22µM | ? | ? | ?
Cc1ccc(N2CCN(S(=O)(=O)c3c(C)nc4scc(C)n4c3=O)CC2)c(C)c1 | ? | 0 | ? | 0 | 0
